Experimental data reported in PubChem BioAssay (NCATS).
A number with no mark means an inactive call. Inconclusive results are not listed. A call without a number means that no potency is given here. Calls of active or inactive are those of the source. Unless noted, the call rests on the fitted dose curve; in most records, active means well fitted curve in the direction sought with a large enough effect; inconclusive means small, poorly fitted or top-dose-only effect, or another doubt; inactive means no such curve, though single readings can be large; an effect the other way counts as inactive or inconclusive.

Assays:
[1] = target: Cytochrome P450 1A2 (Homo sapiens) (UniProt P05177); test: p450-cyp1a2 (AID 410; calls by dose curve; further: potency means the concentration at half of the fitted maximal effect)
Procedure, shortened: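 O-Demethylation of luciferin 6' methyl ether by human CYP1A2 is monitored as luciferase luminescence. Substrate sits at Km (100uM); enzyme is 20nM. Values are scaled to 57 uM furafylline as maximal inhibition.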

[2] = target: Glucocorticoid receptor (Homo sapiens) (UniProt P04150); test: GR-GFP Redistribution (AID 450;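 active means compounds whose dose series gives a full or clear partial fitted curve of increased nuclear translocation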; further: potency means the concentration at half of the fitted maximal effect); details: U2OS GR-GFP nuclear translocation, laser cytometry, 2 h
[3] = target: Glucocorticoid receptor (Homo sapiens) (UniProt P04150); test: GR-EFC Redistribution (AID 451; calls by dose curve; further: potency means the concentration at half of the fitted maximal effect); details: CHO-K1 GR-EFC translocation, beta-gal luminescence, 2 h
Procedure, shortened: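 CHO-K1 cells expressing nuclear EA and GR-ED fragments of b-gal; compounds titrated up to 46 uM final, 2 h at 37 C. GR nuclear translocation read as complemented b-gal luminescence after 1 h RT detection.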

[4] = target: 3',5'-cyclic-AMP phosphodiesterase 4B (Homo sapiens) (UniProt Q07343); test: qHTS Assay for Inhibitors of PDE-IV (AID 607; active means well fitted activation curve with a large enough effect in the main read-out, with a control signal flat, not every such curve was filed as active)
Procedure, shortened: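 The readout is membrane depolarisation from a cAMP-sensing CNG channel, detected with a potential dye at ex 535/em 590. Cells were HEK293-derived (endogenous PDE-IV) at 1000 cells/well, titrated up to 22.9 uM final.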

[5] = target: Cytochrome P450 3A4 (Homo sapiens) (UniProt P08684); test: qHTS Assay for Activators of Cytochrome P450 3A4 (AID 885); further: nearly all actives have a fitted effect of over 65% in size
Procedure, shortened: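 Activators are scored by enhanced luminescence from CYP3A4 conversion of luciferin-PPXE (25uM, equal to KM) to luciferin, after 60 min at RT with an NADPH-regenerating system.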

[6] = target: DNA dC->dU-editing enzyme APOBEC-3G (Homo sapiens) (UniProt Q9HC16); test: qHTS for inhibitors of Vif-A3G interactions: Validation (AID 588379)
Procedure, shortened: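 Yellow fluorescence (Ex 488, Em 500-530) of Vif-coexpressing HeLa A3G-eYFP cells, scanned by Acumen cytometer, reports blocked A3G degradation. Cells plated at 700/well overnight at 37 deg C before compound addition, then a further overnight compound incubation at 37 deg C.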

[7] = test system: Zika virus NS2B-NS3 protease; test: Primary screen GU AMC qHTS for Zika virus inhibitors (AID 1347154); further: nearly all actives have a fitted effect of over 70% in size
Procedure, shortened: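 Unlinked Zika NS2B hydrophilic domain–NS3 protease complex at 25 nM in 10 mM Tris-HCl pH 8.0, 0.01% Tween 20, with an AMC peptide substrate. Fluorescence change (340/450 nm) over 15 min at room temperature, normalized to controls, fitted to 4-parameter Hill.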

[8] = target: Mitogen-activated protein kinase 10 (Mus musculus) (UniProt Q61831); test: JNK3 AlphaScreen Assay (AID 530; active means well fitted curve in either direction with a large enough effect, not every such curve was filed as active;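 further: kinase came from lysate of stimulated human HepG2 cells; signal reports phosphorylation of biotinylated GST-cJun 1-79 at Ser73 with 10 µM ATP; series mostly up to about 57 µM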)
Procedure, shortened: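 Activity was read by AlphaScreen after JNK3-containing HepG2 lysate (cytokine pre-activated) phosphorylated biotinylated GST-cJun with 10 uM ATP at room temperature. Phospho-Ser73 cJun antibody with Protein-A acceptor beads provided detection.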

[9] = target: Ubiquitin carboxyl-terminal hydrolase 1 (Homo sapiens) (UniProt O94782); test: Inhibitors of USP1/UAF1: Pilot qHTS (AID 504865); further: potency means the concentration at half of the fitted maximal effect; nearly all actives have a fitted effect of over 35% in size
Procedure, shortened: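 USP1/UAF1 complex (1nM) preincubated with compound 15 min at room temperature, then Ub-Rho substrate (150nM final) added. Fluorescence read kinetically at 480/540 nm, 6 reads every 60 seconds. Buffer: 50mM HEPES pH 7.8, 0.5mM EDTA, 0.1 mg/ml BSA, 1mM TCEP, 0.01% Tween-20.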

[10] = Confirmatory screen GU Rhodamine qHTS for Zika virus inhibitors qHTS (AID 1347157); further: nearly all actives have a fitted effect of over 70% in size; further: potency means the concentration at half of the fitted maximal effect
Procedure, shortened: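 Buffer 10 mM Tris-HCl pH 8.0, 0.01% Tween 20. Unlinked protease 25 nM; compound preincubation 15 min, RT, protected from light. Substrate Rhod110, 1.5 microM; ~15% conversion in 15 min.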

[11] = Confirmatory screen NINDS Rhodamine qHTS for Zika virus inhibitors (AID 1347161); further: nearly all actives have a fitted effect of over 60% in size; further: potency means the concentration at half of the fitted maximal effect
Procedure, shortened: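 Purified NS2B-NS3 protease with the NS2B hydrophilic domain joined by a flexible linker (25 nM) in 10 mM Tris-HCl pH 8.0, 0.01% Tween 20, preincubated 15 min at RT with compound; Rhodamine110 peptide substrate 1.5 µM; fluorescence change over 15 min; 4-parameter Hill fit.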

[12] = Tertiary RLuc qRT-PCR qHTS assay for Zika virus inhibitors (AID 1347169); further: top concentration of the series differs between compounds; nearly all actives have a fitted effect of over 55% in size
Procedure, shortened: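 Vero cells (1,000 per well) plated overnight at 37 degrees C, treated with compound in DMSO, then infected with recombinant ZIKV-RLuc (Cambodian) at MOI 1-2 for 48-72 hrs. Live-cell Renilla luciferase substrate added; luminescence read after 1-1.5 hrs.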

[13] = ZIKV-mCherry secondary qHTS for Zika virus inhibitors (AID 1347158); further: top concentration of the series differs between compounds
Procedure, shortened: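 Compounds were tested in Vero monkey kidney cells infected with recombinant mCherry-expressing Zika virus at MOI 1 for 48-72 h at 37 °C. Fixed cells were nuclear-stained and imaged, and infection rate was taken as the fraction of mCherry-positive cells.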

[14] = test system: Zika virus NS2B-NS3 protease (linked); test: 384 well plate NINDS AMC confirmatory qHTS for Zika virus inhibitors (AID 1347163); further: potency means the concentration at half of the fitted maximal effect; nearly all actives have a fitted effect of over 50% in size
Procedure, shortened: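 Fluorescence at 355/460 nm was read after 25 minutes of cleavage of 30 microM Ac-VKTGKR-AMC at room temperature, in the dark. Before substrate addition, compounds (up to 1 mM final) sat ~15 minutes with 5, 30 or 60 nM linked protease. Signals were normalized to no-enzyme and no-inhibitor wells.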

Sequence of Glucocorticoid receptor (Homo sapiens) (P04150 whole entry, looked up, the tested form may be a part): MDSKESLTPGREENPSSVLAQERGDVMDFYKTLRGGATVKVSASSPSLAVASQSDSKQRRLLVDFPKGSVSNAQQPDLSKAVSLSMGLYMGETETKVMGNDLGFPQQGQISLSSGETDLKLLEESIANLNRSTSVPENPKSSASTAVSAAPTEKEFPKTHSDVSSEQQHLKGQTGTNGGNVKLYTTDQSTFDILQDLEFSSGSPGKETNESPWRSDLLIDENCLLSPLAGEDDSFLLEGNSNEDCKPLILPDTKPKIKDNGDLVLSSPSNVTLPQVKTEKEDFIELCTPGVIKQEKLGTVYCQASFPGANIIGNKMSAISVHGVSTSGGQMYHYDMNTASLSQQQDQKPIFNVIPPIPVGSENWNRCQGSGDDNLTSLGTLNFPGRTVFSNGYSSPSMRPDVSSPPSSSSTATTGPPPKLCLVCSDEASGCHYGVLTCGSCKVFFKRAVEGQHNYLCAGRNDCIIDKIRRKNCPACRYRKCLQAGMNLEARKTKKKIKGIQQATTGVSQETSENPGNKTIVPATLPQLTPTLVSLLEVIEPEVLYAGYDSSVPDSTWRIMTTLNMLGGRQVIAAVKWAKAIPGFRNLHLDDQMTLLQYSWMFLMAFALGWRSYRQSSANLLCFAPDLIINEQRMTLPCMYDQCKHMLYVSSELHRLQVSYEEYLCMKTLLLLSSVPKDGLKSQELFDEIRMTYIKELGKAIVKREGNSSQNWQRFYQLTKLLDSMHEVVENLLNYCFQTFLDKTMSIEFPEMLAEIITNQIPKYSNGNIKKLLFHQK
Sequence of 3',5'-cyclic-AMP phosphodiesterase 4B (Homo sapiens) (Q07343 whole entry, looked up): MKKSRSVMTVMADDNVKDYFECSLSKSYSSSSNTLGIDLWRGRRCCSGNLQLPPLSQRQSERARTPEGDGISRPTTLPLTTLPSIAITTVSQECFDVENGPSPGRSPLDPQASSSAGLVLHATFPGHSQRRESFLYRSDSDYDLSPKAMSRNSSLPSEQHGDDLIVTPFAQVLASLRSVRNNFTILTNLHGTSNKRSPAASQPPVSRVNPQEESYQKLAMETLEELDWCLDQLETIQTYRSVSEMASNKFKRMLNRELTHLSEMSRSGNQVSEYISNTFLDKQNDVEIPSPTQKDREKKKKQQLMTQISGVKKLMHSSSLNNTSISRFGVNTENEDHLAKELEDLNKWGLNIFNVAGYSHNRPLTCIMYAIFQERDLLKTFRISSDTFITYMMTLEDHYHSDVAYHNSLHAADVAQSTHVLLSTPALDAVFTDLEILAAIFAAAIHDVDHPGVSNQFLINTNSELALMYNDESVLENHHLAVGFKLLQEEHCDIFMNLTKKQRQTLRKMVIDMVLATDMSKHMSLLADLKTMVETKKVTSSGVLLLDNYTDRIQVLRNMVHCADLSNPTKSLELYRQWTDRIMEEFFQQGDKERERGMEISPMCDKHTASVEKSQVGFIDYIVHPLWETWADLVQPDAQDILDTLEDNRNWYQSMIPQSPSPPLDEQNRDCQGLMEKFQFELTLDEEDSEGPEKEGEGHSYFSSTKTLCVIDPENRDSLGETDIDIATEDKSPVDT
Sequence of DNA dC->dU-editing enzyme APOBEC-3G (Homo sapiens) (Q9HC16 whole entry, looked up): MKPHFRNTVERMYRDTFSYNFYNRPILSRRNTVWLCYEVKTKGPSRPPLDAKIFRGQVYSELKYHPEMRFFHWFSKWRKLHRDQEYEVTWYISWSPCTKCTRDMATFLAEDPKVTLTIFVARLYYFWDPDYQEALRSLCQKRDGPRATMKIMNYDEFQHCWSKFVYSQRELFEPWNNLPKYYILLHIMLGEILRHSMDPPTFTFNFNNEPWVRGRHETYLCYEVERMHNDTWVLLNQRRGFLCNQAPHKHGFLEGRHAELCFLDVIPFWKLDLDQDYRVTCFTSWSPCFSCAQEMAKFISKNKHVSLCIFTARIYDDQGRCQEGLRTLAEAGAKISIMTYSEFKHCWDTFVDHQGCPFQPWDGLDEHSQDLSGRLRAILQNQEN
Sequence of Ubiquitin carboxyl-terminal hydrolase 1 (Homo sapiens) (O94782 whole entry, looked up): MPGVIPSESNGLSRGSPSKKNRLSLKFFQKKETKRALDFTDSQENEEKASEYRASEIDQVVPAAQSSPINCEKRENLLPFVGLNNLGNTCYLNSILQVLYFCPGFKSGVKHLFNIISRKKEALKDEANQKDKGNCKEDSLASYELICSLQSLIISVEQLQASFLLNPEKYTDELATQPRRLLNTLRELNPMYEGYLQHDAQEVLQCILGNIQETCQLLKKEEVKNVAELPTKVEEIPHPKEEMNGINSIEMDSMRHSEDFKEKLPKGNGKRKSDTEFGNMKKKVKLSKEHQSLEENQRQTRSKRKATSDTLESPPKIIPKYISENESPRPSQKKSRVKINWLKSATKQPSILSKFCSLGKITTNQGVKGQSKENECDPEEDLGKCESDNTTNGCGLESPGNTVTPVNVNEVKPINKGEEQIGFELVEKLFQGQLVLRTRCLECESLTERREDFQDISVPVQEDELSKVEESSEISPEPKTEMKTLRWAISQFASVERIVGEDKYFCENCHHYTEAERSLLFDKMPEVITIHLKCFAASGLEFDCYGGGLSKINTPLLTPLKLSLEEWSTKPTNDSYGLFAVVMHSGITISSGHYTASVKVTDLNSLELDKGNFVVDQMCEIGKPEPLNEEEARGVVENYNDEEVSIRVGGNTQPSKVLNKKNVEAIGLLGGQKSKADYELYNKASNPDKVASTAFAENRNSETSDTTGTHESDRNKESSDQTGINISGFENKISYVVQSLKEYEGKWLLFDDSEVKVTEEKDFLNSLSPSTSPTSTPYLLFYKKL
Sequence of Cytochrome P450 3A4 (Homo sapiens) (P08684 whole entry, looked up): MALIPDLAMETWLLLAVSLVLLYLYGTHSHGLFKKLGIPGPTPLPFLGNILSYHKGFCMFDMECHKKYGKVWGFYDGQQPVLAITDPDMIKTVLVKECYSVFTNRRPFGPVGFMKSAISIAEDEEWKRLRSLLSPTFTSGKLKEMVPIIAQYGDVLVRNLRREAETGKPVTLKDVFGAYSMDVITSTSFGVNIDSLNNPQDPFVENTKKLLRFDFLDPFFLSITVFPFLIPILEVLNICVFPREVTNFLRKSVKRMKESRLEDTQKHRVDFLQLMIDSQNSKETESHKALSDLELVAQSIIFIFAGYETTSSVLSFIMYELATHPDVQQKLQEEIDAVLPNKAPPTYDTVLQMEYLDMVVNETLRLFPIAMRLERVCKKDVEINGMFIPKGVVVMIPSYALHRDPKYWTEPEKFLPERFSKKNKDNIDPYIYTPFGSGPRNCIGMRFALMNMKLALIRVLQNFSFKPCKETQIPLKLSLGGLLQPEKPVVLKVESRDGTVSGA
Sequence of Cytochrome P450 1A2 (Homo sapiens) (P05177 whole entry, looked up): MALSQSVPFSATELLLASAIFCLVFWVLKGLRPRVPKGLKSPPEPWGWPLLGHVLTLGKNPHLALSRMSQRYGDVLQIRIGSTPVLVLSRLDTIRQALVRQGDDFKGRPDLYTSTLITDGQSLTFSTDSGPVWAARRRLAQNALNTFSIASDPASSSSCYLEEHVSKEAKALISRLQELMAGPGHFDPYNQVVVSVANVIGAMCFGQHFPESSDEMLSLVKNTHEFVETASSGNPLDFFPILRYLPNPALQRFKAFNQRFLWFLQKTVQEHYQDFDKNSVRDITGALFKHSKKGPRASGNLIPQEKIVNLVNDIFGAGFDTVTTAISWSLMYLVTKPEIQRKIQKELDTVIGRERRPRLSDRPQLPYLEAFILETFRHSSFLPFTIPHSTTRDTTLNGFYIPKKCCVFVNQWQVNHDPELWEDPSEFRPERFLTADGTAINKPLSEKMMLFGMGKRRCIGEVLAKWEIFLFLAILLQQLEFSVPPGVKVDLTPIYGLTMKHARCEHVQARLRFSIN

With `Cc1ccc(S(=O)(=O)NCc2ccccc2)cc1` the Potency [1] was 0.501 µM (active), the Potency [2] was greater than 46 µM and the Potency [3] was greater than 46 µM. For the same molecule, the Potency [4] was “inactive”, the Potency [5] was “inactive” and the Potency [6] was “inactive”. For the same molecule, the Potency [7] was “inactive”.

In the case of `O=C(O)COc1cccc(-c2ocnc2-c2nc(-c3ccccc3)c(-c3ccccc3)o2)c1`, the Potency [2] is reported as greater than 46 µM, the Potency [3] is reported as greater than 46 µM and the Potency [8] is reported as “inactive”. The Potency [4] was “inactive”, the Potency [9] was 39.8 µM (active) and the Potency [6] was “inactive”. The Potency [7] was “inactive”.

In the case of `Cc1ccc(OCC(=O)Nc2ccccc2C(=O)OCc2cc(=O)n3nc(C4CC4)sc3n2)cc1`, the Potency [10] is reported as “inactive” and the Potency [11] is reported as “inactive”.

With `COc1ccc(S(=O)(=O)c2c(Nc3ccc(C)cc3)sc(C(=O)c3ccc4c(c3)OCO4)c2N)cc1` the Potency [10] was “inactive”, the Potency [11] was “inactive” and the Potency [12] was “inactive”.

With `O=C(OCC#CCSc1nnc(-c2cccc3ccccc23)o1)c1ccc(C(F)(F)F)cc1` the Potency [10] was “inactive”, the Potency [11] was “inactive” and the Potency [12] was “inactive”.

In the case of `CCN(Cc1cccc(S(=O)(=O)O)c1)c1ccc(C(=C2C=CC(=[N+](CC)Cc3cccc(S(=O)(=O)O)c3)C=C2)c2ccc(O)cc2S(=O)(=O)O)cc1`, the Potency [10] is reported as 4.47 µM (active), the Potency [13] is reported as “inactive” and the Potency [11] is reported as 3.55 µM (active). For the same molecule, the Potency [14] was 63.1 µM (active).
